Screens from PubChem.
MARV entry inh = blocks Marburg virus binding to or entry into cells | Marburg virus pseudotyped entry inhibition, cell reporter | Potency, µM (series often up to 37.8 µM), actives largely listed as inhibitors | hit rate 1.8% among 300,000; calls by dose curve; tested in HEK293 cells
HCV inhibitor = HCV inhibition. Huh7.5.1 HCVcc-Cre infection, luciferase reporter, 44 h. AID 651820. Potency, µM (series often up to 41.8 µM), usual class: inhibitors. hit rate 3.4% among 340,000; active = well fitted inhibition curve with a large enough effect; inconclusive = small, poorly fitted or top-dose-only effect, or another doubt; inactive = no such curve, though single readings can be large or run the other way
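Whole-lifecycle infectious HCVcc-Cre system; cells 1,000/well, compound then virus (~0.5 moi) added 4 h after plating, 44 h culture. Luciferase read 15 sec following 15 min substrate incubation, room temp.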
LASV entry inh = blocks Lassa virus binding to or entry into cells; Lassa virus pseudotype entry inhibition, cell reporter; Potency, µM (titrated, usually from 37.9 µM), usual class: inhibitors; hit rate 1.2% among 300,000; AID 540256; calls by dose curve; tested in HEK293 cells; note: nearly all actives have a fitted effect of over 50% in size
HCMV antiviral = blocks human cytomegalovirus replication; HFF cells, HCMV-luciferase reporter, 72 h; stronger effect = lower value; activity change, negative = inhibition, % at 57.5 µM; hit rate 4.5% among 410,000; AID 1259415; in the data active = activity change below about -60%; inconclusive = no clear call, values can overlap the other calls; inactive = above about -39%
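Human foreskin fibroblasts infected with luciferase-reporter HCMV at MOI 1 PFU/cell, compounds at two doses. Luciferase measured 72 h post infection; normalized to buffer-only basal and Salinomycin (10uM) controls.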
VACV Venus inh = inhibitors of vaccinia virus (Venus reporter) | Vaccinia virus Venus reporter expression, fluorescence | hit rate 0.46% among 330,000 | AID 720580 | Potency, µM (top dose mostly 36.5 µM), usual class: inhibitors; calls by dose curve; tested in A549 cells; note: nearly all actives have a fitted effect of over 30% in size
VACV mCherry inh = vaccinia inhibition (mCherry reporter); Potency, µM (top dose mostly 36.5 µM), actives largely listed as inhibitors; hit rate 0.63% among 310,000; AID 720579; Vaccinia virus mCherry reporter infection, fluorescence; calls by dose curve; tested in A549 cells; note: nearly all actives have a fitted effect of over 35% in size
Of the large screens only hits and unclear results are named; the others gave an inactive call. Hits are enriched below; roughly 7.8% of the tested compounds scored in any of these assays.

CC1(C2CCC3C4CCC5CC6(CCC5(C)C4C(=O)CC32C)OCCO6)OCCO1 (stereo not drawn)	MARV entry inh inconclusive, HCMV antiviral -99.1
O=C(COc1ccccc1)Nc1nnc(SCc2cc(=O)c3ccccc3[nH]2)s1	none (no result: MARV entry inh, HCV inhibitor)
COc1ccc(-c2nc3c(c(SCC(=O)N4CCCCC4)n2)Cc2c(CO)cnc(C)c2O3)cc1	none (no result: MARV entry inh, HCV inhibitor)
C=C1CC[C@@]2(O)[C@H]3Cc4ccc(O)c5c4[C@@]2(CCN3CC2CC2)[C@H]1O5	HCV inhibitor inconclusive (no result: HCMV antiviral)
Cc1ccc(NC(=O)c2cc(C)n(-c3cccc(C)c3)c2C)cc1	MARV entry inh 6.5µM, HCV inhibitor inconclusive, LASV entry inh 10µM
CC1(C)Cc2c(sc(NC(=O)c3ccccc3)c2C(=O)O)CO1	MARV entry inh inconclusive, LASV entry inh inconclusive
Cc1oc(-c2ccccc2NC(=O)c2ccccc2)nc1CNC(=O)c1cccc(-n2cccn2)c1	none (no result: MARV entry inh, HCV inhibitor, LASV entry inh, HCMV antiviral)
COc1ccc(O[C@H]2C=C[C@@H](c3ccccc3)O[C@H]2COC(=O)CCC(C)=NO[C@H](C)c2cn([C@H](CO)Cc3ccccc3)nn2)cc1	LASV entry inh inconclusive (no result: HCV inhibitor, HCMV antiviral, VACV Venus inh, VACV mCherry inh)
COc1ccc(OC)c(C(=O)NC2CC(C)(C)Cc3c2cnn3-c2ccccc2)c1 (stereo not drawn)	HCV inhibitor 13µM, HCMV antiviral -77 (no result: MARV entry inh, LASV entry inh, VACV Venus inh, VACV mCherry inh)
CCCCc1ccc(-c2ccc(C)cc2O)nc1	MARV entry inh inconclusive, LASV entry inh 10µM (no result: VACV Venus inh, VACV mCherry inh)
COc1ccc(NC(=O)C(NC(=O)Cc2cccs2)c2ccc(C)cc2)cc1 (stereo not drawn)	none
O=C(Nc1ccc2c(c1)OCO2)N[C@H]1CC[C@@]23CCCN2C(=O)CCC[C@H]3C1Cc1ccccc1 (stereo partly drawn)	none (no result: MARV entry inh, HCV inhibitor, LASV entry inh, VACV Venus inh, VACV mCherry inh)
COc1ccc(CCNC(=O)CCc2c(C)c3ccc(O)c(C)c3oc2=O)cc1	none (no result: HCV inhibitor)
CC(C)(C)c1cc(C(=O)NNc2cc(C(F)(F)F)ccc2Cl)n(Cc2ccccc2)n1	MARV entry inh inconclusive, HCV inhibitor inconclusive, LASV entry inh inconclusive, HCMV antiviral -90.3, VACV Venus inh inconclusive, VACV mCherry inh inconclusive
O=C(Nc1cccc(O)c1)c1noc2c1CCCCC2	MARV entry inh inconclusive, LASV entry inh inconclusive, HCMV antiviral -61
CCC(=O)N1[C@H](CO)[C@@H]2c3ccccc3N(C(=O)Nc3ccc(Cl)cc3)C[C@@H]21	none (no result: MARV entry inh, HCV inhibitor, LASV entry inh, VACV Venus inh, VACV mCherry inh)
Cc1nc2c(c(C)nn2-c2ccccc2)c(C)c1CCC(=O)Nc1ccc(CN2CCCC2)cc1	MARV entry inh 10µM, HCV inhibitor inconclusive, LASV entry inh inconclusive, HCMV antiviral -64
c1ccc2sc(NCC3CCCO3)nc2c1 (stereo not drawn)	MARV entry inh inconclusive
CC(C)(C)C(=O)NNC(=O)c1cc(C(C)(C)C)nn1Cc1ccccc1	MARV entry inh 10µM, LASV entry inh inconclusive
CCn1c(=O)cc(OCC(=O)N(C)c2ccc(OC)cc2)c2ccccc21	HCMV antiviral -71.7 (no result: HCV inhibitor)
COc1ccc(-c2nn(C)c3sc(C(=O)N4CCN(c5cc(Cl)ccc5C)CC4)cc23)cc1OC	MARV entry inh inconclusive (no result: HCV inhibitor)
CCC[C@H]1NC(=O)[C@H](C)N(C)C(=O)C(C)(C)C(=O)C(C)NC(=O)[C@H](Cc2ccc(OC)cc2)N(C)C(=O)[C@H](C(C)C)N(C)C(=O)CNC(=O)[C@H](CC(C)C)N(C)C(=O)CNC(=O)[C@H]([C@@H](C)CC)OC(=O)[C@H]1C (stereo partly drawn)	HCV inhibitor 0.56µM, VACV Venus inh 0.32µM, VACV mCherry inh inconclusive (no result: MARV entry inh, LASV entry inh, HCMV antiviral)
COc1ccccc1Nc1c2c(nc3ccc(NC(=O)c4ccccc4F)cc13)CCCC2	MARV entry inh 3.2µM, LASV entry inh inconclusive, HCMV antiviral -100, VACV Venus inh inconclusive, VACV mCherry inh inconclusive (no result: HCV inhibitor)
COc1cc(=O)n2c(c1C(=O)N(C)Cc1nonc1C)CCN(Cc1ccc(C)cc1C)CC2	none (no result: MARV entry inh, HCV inhibitor, LASV entry inh, HCMV antiviral)
COP(=O)(OC)/C(C=O)=N/Nc1ccc([N+](=O)[O-])cc1	none
C#Cc1cccc(C(=O)NCc2nc(-c3cccc(NC(=O)c4ccccn4)c3)oc2C)c1	none (no result: MARV entry inh, HCV inhibitor, LASV entry inh, HCMV antiviral)
Cn1c(=O)c2c(nc(SCC(=O)c3cccs3)n2Cc2ccc(F)cc2)n(C)c1=O	HCV inhibitor 5µM, LASV entry inh inconclusive
CCc1ccc(NC(=O)CSc2ccc(-c3sc(-c4ccccc4)nc3C)nn2)cc1	none (no result: MARV entry inh, HCV inhibitor)
CCOC(=O)Cn1nnc(-c2ccc(OCC(C)C)cc2)n1	none (no result: VACV Venus inh, VACV mCherry inh)
COc1ccc(C(=O)Nc2sc3c(c2C(=O)O)CC(C)(C)OC3)cc1	MARV entry inh 4.5µM, LASV entry inh inconclusive
CCCCCCC(=O)Nc1ccc2nc3c(=O)n(C)c(=O)n(C)c3nc2c1C	none (no result: HCV inhibitor)
CN1C(=O)c2ccccc2Sc2ccc(NC(=O)N3CCN(c4cccc(Cl)c4)CC3)cc21	MARV entry inh 11µM, LASV entry inh inconclusive, HCMV antiviral inconclusive (no result: HCV inhibitor)
